According to PubChem BioAssay (Tox21):
Results filed as inconclusive are left out. The source made the active and inactive calls. Unless noted, calls come from the whole dose curve; as a rule, active = well fitted curve in the direction sought with a large enough effect in the repeat runs; inconclusive = weak or mixed curves; inactive = no such curve, though single readings can be large; an effect the other way counts as inactive or inconclusive.

Tests used:
[1] = A CellTox Green Cytotoxicity Assay to monitor cytotoxicity in HepG2 cells - 8 hour (AID 1224890); note: nearly all actives have a fitted effect of over 45% in size
In short: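 First, HepG2 cells (600/well) mixed with reagent were plated; second, after 5 h at 37 C they received compounds via pintool; third, fluorescence was measured at 0 h through 40 h at 8 h intervals.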

[2] = qHTS assay to identify small molecule antagonists of the androgen receptor (AR) signaling pathway using the MDA cell line in the presence of 0.5 nM R1881 - cell viability counter screen (AID 1259242); note: nearly all actives have a fitted effect of over 45% in size; note: potency is the fitted concentration of half-maximal effect
In short: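 qHTS format. MDA-kb2 (MMTV-luc, AR/GR responsive) + cpd + 0.5 nM R1881 final, 16 hr 37C/0% CO2 → CellTiter-Fluor 30 min → fluorescence intensity.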

[3] = biological target: Estrogen receptor (Homo sapiens) (UniProt P03372); assay: qHTS assay to identify small molecule antagonists of the estrogen receptor alpha (ER-alpha) signaling pathway using the BG1 cell line in the presence of 0.1 nM 17-beta-estradiol (AID 1259244); note: nearly all actives have a fitted effect of over 50% in size
In short: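 Reporter is a stably transfected luciferase under four estrogen responsive elements in VM7Luc4E2 cells expressing native full-length ER-alpha; inhibition of 0.1 nM (final) 17beta-estradiol-driven signal over 22 h is read by luminescence.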

[4] = qHTS assay to identify small molecule HDAC inhibitors (AID 1259364); note: potency is the fitted concentration of half-maximal effect;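 note: wild-type HCT-116 cells with endogenous class I/II HDAC activity; nearly all actives have a fitted effect of over 45% in size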
In short: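 Quantitative high-throughput format: overnight-seeded HCT-116 cells got compounds for 2 hr at 37C; HDAC-Glo I/II reagent added, 30 min RT, luminescence measured.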

[5] = qHTS assay to identify small molecule agonists of the sonic hedgehog signaling (Shh) pathway - cell viability counter screen (AID 1259366); note: nearly all actives have a fitted effect of over 50% in size; note: potency is the fitted concentration of half-maximal effect
In short: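 NIH/3T3-derived 3T3 Gli1-Luc cells (stable Gli1-responsive firefly luciferase reporter) were seeded, rested 4 hr at 37 C/5% CO2, then exposed to compounds in DMSO for 24 hr; viability was read by CellTiter-Fluor fluorescence in the same wells.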

[6] = qHTS assay to identify small molecule antagonists of the sonic hedgehog signaling (Shh) pathway - cell viability counter screen (AID 1259367); note: nearly all actives have a fitted effect of over 55% in size; note: potency is the fitted concentration of half-maximal effect
In short: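 Fluorescence read-out (CellTiter-Fluor, 1 hr at 37C) taken after 23 hr compound treatment of 3T3 Gli1-Luc cells stimulated with conditioned medium. Cells were seeded at 2,000 per well and pre-incubated 4 hr.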

[7] = qHTS assay to identify small molecule agonists of the sonic hedgehog signaling (Shh) pathway (AID 1259368; calls by dose curve; note: series mostly up to about 92 µM; nearly all actives have a fitted effect of over 15% in size)
In short: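 Quantitative high-throughput format using a Gli1-driven firefly luciferase reporter line derived from NIH/3T3 cells. After a 24 hr compound treatment at 37 C and 5% CO2, luminescence reported Gli1 response element activity.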

[8] = qHTS assay to identify small molecule antagonists of the sonic hedgehog signaling (Shh) pathway (AID 1259369; calls by dose curve; note: nearly all actives have a fitted effect of over 45% in size; note: potency is the fitted concentration of half-maximal effect)
In short: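 Stable Gli1-Luc reporter NIH/3T3 clone; quantitative HTS in stimulated mode with conditioned medium. Luminescence measured after 24hr compound treatment at 37 C.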

[9] = biological target: Estrogen receptor beta (Homo sapiens) (UniProt Q92731); assay: qHTS assay to identify small molecule agonists of the estrogen receptor beta (ER-beta) signaling pathway (AID 1259377; active = well fitted activation curve with a large enough effect in the signal ratio in the repeat runs, not every such curve was filed as active; the % refers to the signal ratio)
In short: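 ER-beta-UAS-bla HEK293T (GripTite) cells carrying a UAS-driven beta-lactamase reporter, in medium with 2% charcoal-stripped FBS, were exposed to compounds for 16 hr at 37C; LiveBLAzer B/G FRET substrate was then added and fluorescence read after 2 hours at room temperature.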

[10] = biological target: Estrogen receptor beta (Homo sapiens) (UniProt Q92731); assay: qHTS assay to identify small molecule antagonists of the estrogen receptor beta (ER-beta) signaling pathway (AID 1259378; active = well fitted inhibition curve with a large enough effect in the signal ratio in the repeat runs, not every such curve was filed as active; the % refers to the signal ratio)
In short: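 ER-beta-UAS-bla HEK293T cells in 2% charcoal-stripped FBS medium treated with compound plus 1nM final 17-beta-estradiol for 16 hr at 37C. Beta-lactamase reporter read by FRET substrate fluorescence after 2 hours at room temperature.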

[11] = qHTS assay to identify small molecule agonists of the androgen receptor (AR) signaling pathway in the presence of an antagonist - cell viability counter screen (AID 1259379); note: nearly all actives have a fitted effect of over 25% in size; note: potency is the fitted concentration of half-maximal effect
In short: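 Nilutamide-containing (3.0uM final) MDA-kb2 cultures, 3,000 cells/well, were treated with compounds across 15 concentrations. After 16 hr at 37C with no CO2, cell viability was determined by CellTiter-Fluor fluorescence in the luciferase assay wells.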

[12] = qHTS assay to identify small molecule agonists of the estrogen receptor beta (ER-beta) signaling pathway - cell viability counter screen (AID 1259380); note: nearly all actives have a fitted effect of over 30% in size
In short: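 Steps: plate ER-beta-UAS-bla HEK293T cells, rest 6 hr; add compounds in DMSO; incubate 16 hr at 37C, 5% CO2; add FRET substrate 2 hr; add CellTiter-Glo, wait 30 min at room temperature; read luminescence.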

[13] = qHTS assay to identify small molecule antagonists of the estrogen receptor beta (ER-beta) signaling pathway - cell viability counter screen (AID 1259382); note: series mostly up to about 92 µM; nearly all actives have a fitted effect of over 55% in size
In short: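 Viability is scored by CellTiter-Glo luminescence (30 min, room temperature) in ER-beta-UAS-bla HEK293T wells already read for reporter fluorescence. Compound exposure lasts 16 hr at 37C alongside 1nM 17-beta-estradiol in charcoal-stripped serum medium.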

[14] = biological target: Estrogen receptor (Homo sapiens) (UniProt P03372); assay: qHTS assay to identify small molecule agonists of the estrogen receptor alpha (ER-alpha) signaling pathway in the presence of an antagonist (AID 1259383; calls by dose curve; note: top concentration of the series differs between compounds; nearly all actives have a fitted effect of over 15% in size)
In short: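 Readout was ERE-driven luciferase luminescence in VM7Luc4E2 cells, which express full-length ER-alpha endogenously. Compounds were tested at 15 concentrations for 22hr alongside 10.0nM ICI-182,780 (final concentration).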

[15] = qHTS assay to identify small molecule agonists or antagonists of the thyroid stimulating hormone receptor (TSHR) signaling pathway - wild type cell line counter screen (AID 1259384; calls by dose curve)
In short: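 Wild-type Hek293 cells, 800/well, 18 h at 37C, then compound with Ro20-1724 for 30 min RT. cAMP by HTRF (cAMP-d2/anti-cAMP cryptate), 1 h RT, fluorescence read. 15 concentrations, triplicates.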

[16] = qHTS assay to identify small molecule antagonists of the estrogen receptor alpha (ER-alpha) signaling pathway using the BG1 cell line in the presence of 0.1 nM 17-beta-estradiol - cell viability counter screen (AID 1259241); note: nearly all actives have a fitted effect of over 40% in size
In short: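 VM7Luc4E2 cells (endogenous ER-alpha, 4×ERE-luciferase), hormone-starved 5 days in charcoal-stripped FBS, were treated with compounds plus 0.1 nM 17beta-estradiol for 22 hr at 37C; viability read in same wells as CellTiter-Fluor live-cell protease fluorescence.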

[17] = qHTS assay to identify small molecule phospholipidosis (PLD) inducers (AID 1259344; active = well fitted curve in the direction sought with a large enough effect; an effect the other way counts as inactive or inconclusive)
In short: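 Read-out is LipidTOX Red fluorescence (ex 595/em 615) imaged in HepG2 cells after 24 h compound exposure at 37 C, with Hoechst nuclear counterstain (ex 352/em 461) allowing per-cell normalisation.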

[18] = qHTS assay to identify small molecule HDAC inhibitors - cell viability counter screen (AID 1259365); note: series mostly up to about 92 µM; nearly all actives have a fitted effect of over 50% in size
In short: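 Wild-type HCT-116 cells were seeded at 1,500 per well, incubated overnight at 37 C, then exposed to compounds in DMSO for 2hr. Viability was read by CellTiter-Glo luminescence after 30min at room temperature.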

[19] = biological target: Androgen receptor (Homo sapiens) (UniProt P10275); assay: qHTS assay to identify small molecule antagonists of the androgen receptor (AR) signaling pathway using the MDA cell line in the presence of 0.5 nM R1881 (AID 1259243); note: nearly all actives have a fitted effect of over 50% in size
In short: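 Antagonist mode quantitative HTS in MDA-kb2 MMTV-luciferase cells, agonist R1881 at 0.5 nM final, 16 hr exposure at 37C and 0% CO2, luminescent detection.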

[20] = biological target: Androgen receptor (Homo sapiens) (UniProt P10275); assay: qHTS assay to identify small molecule agonists of the androgen receptor (AR) signaling pathway in the presence of an antagonist (AID 1259381; calls by dose curve; note: nearly all actives have a fitted effect of over 15% in size)
In short: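 Reporter-gene luminescence from MDA-kb2 cells exposed 16hr at 37C (0% CO2) to 15-point compound titrations with 3.0uM final nilutamide as AR antagonist.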

Measured: Potency

Estrogen receptor beta (Homo sapiens), sequence (Q92731 whole entry, looked up): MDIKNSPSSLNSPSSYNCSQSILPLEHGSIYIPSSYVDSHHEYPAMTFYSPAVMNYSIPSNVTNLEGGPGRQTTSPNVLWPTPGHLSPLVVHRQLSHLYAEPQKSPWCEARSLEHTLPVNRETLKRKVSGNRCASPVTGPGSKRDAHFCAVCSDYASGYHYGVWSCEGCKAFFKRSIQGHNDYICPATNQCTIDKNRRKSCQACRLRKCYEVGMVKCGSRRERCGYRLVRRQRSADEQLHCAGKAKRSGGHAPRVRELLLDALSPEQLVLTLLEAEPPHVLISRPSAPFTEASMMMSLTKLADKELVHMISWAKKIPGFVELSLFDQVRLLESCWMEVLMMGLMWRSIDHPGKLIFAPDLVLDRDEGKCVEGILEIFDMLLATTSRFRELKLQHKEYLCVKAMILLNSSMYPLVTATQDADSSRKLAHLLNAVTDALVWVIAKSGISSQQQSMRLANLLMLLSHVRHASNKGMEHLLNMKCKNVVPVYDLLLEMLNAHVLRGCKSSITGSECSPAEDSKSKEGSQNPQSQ
Androgen receptor (Homo sapiens), sequence (P10275 whole entry, looked up): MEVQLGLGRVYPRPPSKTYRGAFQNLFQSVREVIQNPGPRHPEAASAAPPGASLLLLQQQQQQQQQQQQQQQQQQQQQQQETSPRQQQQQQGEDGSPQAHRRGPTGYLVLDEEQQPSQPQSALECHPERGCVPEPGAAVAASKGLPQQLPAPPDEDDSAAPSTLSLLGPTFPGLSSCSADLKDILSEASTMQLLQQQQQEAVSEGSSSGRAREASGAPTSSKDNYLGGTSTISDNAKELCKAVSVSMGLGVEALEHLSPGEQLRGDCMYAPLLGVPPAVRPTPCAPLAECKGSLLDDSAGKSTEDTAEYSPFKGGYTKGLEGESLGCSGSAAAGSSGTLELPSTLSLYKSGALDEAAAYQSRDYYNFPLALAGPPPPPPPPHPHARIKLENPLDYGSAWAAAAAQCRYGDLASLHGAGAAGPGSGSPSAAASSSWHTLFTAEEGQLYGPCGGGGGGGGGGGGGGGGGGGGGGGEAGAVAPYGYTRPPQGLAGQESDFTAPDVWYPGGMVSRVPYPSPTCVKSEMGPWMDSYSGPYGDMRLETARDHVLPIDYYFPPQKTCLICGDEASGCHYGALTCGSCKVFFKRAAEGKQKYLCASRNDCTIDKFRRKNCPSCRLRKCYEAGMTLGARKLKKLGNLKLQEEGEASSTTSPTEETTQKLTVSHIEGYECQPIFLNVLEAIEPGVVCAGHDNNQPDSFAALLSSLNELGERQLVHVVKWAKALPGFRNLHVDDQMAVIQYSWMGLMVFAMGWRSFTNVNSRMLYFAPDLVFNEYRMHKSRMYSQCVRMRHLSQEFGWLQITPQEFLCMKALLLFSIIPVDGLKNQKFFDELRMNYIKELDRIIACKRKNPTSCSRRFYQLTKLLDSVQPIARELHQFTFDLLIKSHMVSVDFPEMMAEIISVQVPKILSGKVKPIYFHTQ
Estrogen receptor (Homo sapiens), sequence (P03372 whole entry, looked up): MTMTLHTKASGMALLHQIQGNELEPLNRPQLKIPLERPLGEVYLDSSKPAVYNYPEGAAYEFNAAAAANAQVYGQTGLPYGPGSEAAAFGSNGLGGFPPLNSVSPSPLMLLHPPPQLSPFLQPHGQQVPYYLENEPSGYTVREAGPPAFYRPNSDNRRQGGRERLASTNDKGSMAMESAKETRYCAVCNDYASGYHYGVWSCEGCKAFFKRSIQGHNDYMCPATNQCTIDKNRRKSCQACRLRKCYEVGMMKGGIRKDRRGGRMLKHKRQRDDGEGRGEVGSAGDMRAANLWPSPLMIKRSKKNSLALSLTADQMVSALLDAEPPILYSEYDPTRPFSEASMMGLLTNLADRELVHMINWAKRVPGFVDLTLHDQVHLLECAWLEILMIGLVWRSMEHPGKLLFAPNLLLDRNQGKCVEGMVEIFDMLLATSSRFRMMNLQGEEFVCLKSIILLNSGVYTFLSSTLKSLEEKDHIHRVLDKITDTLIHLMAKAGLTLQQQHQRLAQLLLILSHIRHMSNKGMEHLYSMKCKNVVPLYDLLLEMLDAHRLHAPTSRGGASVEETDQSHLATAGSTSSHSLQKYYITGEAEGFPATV

COc1ccc(/C(C)=C/C(=O)O)c(OC)c1
not listed: [16] | [17] | [18] | [19] | [20]
inactive: all other assays above

CC(C)(C)NCC(O)COc1ccc(NC(=O)NC2CCCCC2)cc1 (centres undefined)
not listed: [1] | [19] | [20]
inactive: all other assays above

CCCCOC(=O)CC#N
active: [8] 32.1 µM
not listed: [9] | [10] | [16] | [17] | [19] | [20]
inactive: all other assays above

CCCc1nc(C)c2c(=O)[nH]c(-c3cc(S(=O)(=O)N4CCN(CC)CC4)ccc3OCC)nn12
not listed: [1] | [3] | [8] | [9] | [14] | [15]
inactive: all other assays above

CCCCCCCCOCCCN
active: [8] 30.6 µM
not listed: [1] | [5] | [6] | [9] | [10] | [12] | [13] | [17]
inactive: all other assays above

C=C[Si](OCC)(OCC)OCC
not listed: [3] | [14] | [16] | [17] | [19] | [20]
inactive: all other assays above

O=C1c2ccccc2C(=O)C1c1ccc2cc(S(=O)(=O)O)cc(S(=O)(=O)O)c2n1
active: [2] 58.9 µM | [4] 0.589 µM | [5] 29.5 µM | [6] 29.5 µM | [11] 29.5 µM
not listed: [3] | [12] | [16] | [17] | [19] | [20]
inactive: all other assays above

Nc1ncnc2c1ncn2[C@@H]1O[C@H](CO)[C@@H](O)[C@H]1O
not listed: [3] | [10] | [16] | [19] | [20]
inactive: all other assays above

SCCOCCOCCS
inactive: [1] | [2] | [4] | [18] | [5] | [6] | [8] | [11] | [13]
